SMILES strings stand for the structures. Calls of active or inactive are those of the source. The calls were made as follows: active = hit-call score of the fitted dose curve at least 0.9, where 1 is the maximum; inactive = score below 0.9.

This test in a line: APR_HepG2_MicrotubuleCSK_72hr: Apredica 72-hour HepG2 Assay for Microtubule CSK Stabilty (AID 2282919). As to conditions: HepG2 microtubule cytoskeleton, high-content imaging, actives raise or lower the signal. The procedure:
APR_HepG2_72hr is a cell-based, multiplexed-readout assay that uses HepG2, a human liver cell line, with measurements taken at 72 hours after chemical dosing in a 384-well plate.APR_HepG2_MicrotubuleCSK_72hr is one of 10 assay component(s) measured or calculated from the APR_HepG2_72hr assay. It is designed to make measurements of protein conformation, a form of conformation reporter, as detected with fluorescence intensity signals by HCS Fluorescent Imaging technology.Data from the assay component APR_HepG2_MicrotubuleCSK_72hr was analyzed into 1 assay endpoint. This assay endpoint, APR_HepG2_MicrotubuleCSK_72hr, was analyzed with bidirectional fitting relative to DMSO as the negative control and baseline of activity. Using a type of conformation reporter, measures of protein for gain or loss-of-signal activity can be used to understand the signaling at the cellular-level. Furthermore, this assay endpoint can be referred to as a primary readout, because this assay has produced multiple assay endpoints where this one serves a signaling function. To generalize the intended target to other relatable targets, this assay endpoint is annotated to the cell morphology intended target family, where the subfamily is cell conformation.
Cells were treated with dimethyl sulfoxide (DMSO) as a solvent control at a final concentration of 0.5% v/v or with compounds in DMSO with a resulting final DMSO concentration of 0.5% v/v. Compound treatment was done at concentrations of 0.39, 0.78, 1.56, 3.12, 6.24, 12.5, 25, 50, 100, and 200 uM in duplicate on each plate. Cells were treated with compounds for 1, 24, or 72 hr. Carbonyl […] m-chloro-phenylhydrazone (CCCP) and taxol were used as positive controls for mitochondrial function and cytoskeletal stability, respectively; DMSO served as the negative control for this experiment. Cells were fixed by the direct addition of 50 uL formaldehyde in Hank's Balanced Salt Solution (HBSS) to a final concentration of 3.7%. After incubation in the fixation medium for 30 min at room temperature (293-298 K), cells were rinsed twice with HBSS and treated with cell permeabilization buffer (16 uL of 0.5% Triton X-100) for 10 min at room temperature (293-298 K) before labeling. For mitochondrial membrane potential and mitochondrial measurements, pre-fixed cells were incubated with 50 uL of MitoTracker Red CMXRos (Invitrogen) at a concentration of 250 nM for 30 min before fixation. In the remaining cases, post-fixed cells were labeled by incubation with a multiplexed mixture of primary antibodies in HBSS for 60 min at room temperature (293-298 K) to detect immunoreactivity of c-Jun (1:500), phospho-histone H3 (1:100), phospho-histone H2A.x (1:200), p53 (1:400), alpha-tubulin (1:200) and Hoechst 33342 (2 ug/mL). Cells were labeled for multiplexed imaging on two separate plates: a) Hoechst 33342, MitoTracker Red, phospho-histone H3, and alpha-tubulin, and b) Hoechst 33342, phospho-histone H2A.x, and c-Jun. A final rinse with HBSS (50 uL) was performed before analysis. The primary and secondary antibodies for the proteins were phospho-histone H3 (rabbit anti-phospho-histone H3 and FITC-donkey anti-rabbit IgG), phospho-histone H2A.x (mouse anti-phospho-histone H2A.x and FITC-donkey anti-mouse IgG), c-Jun (rabbit anti-phospho-c-Jun and Cy3-donkey anti-rabbit IgG), p53 (sheep anti-p53 and Cy5-donkey anti-sheep IgG), alpha-tubulin (mouse anti-alpha-tubulin and Cy5-donkey anti-mouse IgG). These antibodies are available as the CellCiphr HepG2 assay kit (Millipore).Digital images of each well were captured using a Cellomics ArrayScan VTI (Thermo Scientific Cellomics) (0.8 NA objective, 0.63x optical coupler, and XF-93 filter set) at 20x magnification. The images were acquired using the autofocus feature of the ArrayScan instrument, which entails the following steps. First, the camera focuses on channel 1 (Hoechst 33342), where nuclei are identified. Second, a Z offset of 1 um is used for capturing mitochondria (MitoTracker Red). […]
Regarding `Nc1c(Cl)c(Cl)nc(C(=O)O)c1Cl`, the outcome was inactive.

As for `COC(=O)NS(=O)(=O)c1ccc(N)cc1`, the compound was called inactive.

For `CSC(=O)c1c(C(F)F)nc(C(F)(F)F)c(C(=O)SC)c1CC(C)C`, the AC50 (usually the concentration giving half of the maximal activity seen) was 64.6 µM (active).

Regarding `CC(C)N1C(=O)c2ccccc2NS1(=O)=O`, the compound was called inactive.

Turning to `CC(C)NC(=O)N1CC(=O)N(c2cc(Cl)cc(Cl)c2)C1=O`, the compound was called inactive.

For `COc1cc(OC)nc(NC(=O)NS(=O)(=O)c2ncccc2OCC(F)(F)F)n1`, the compound was called inactive.

On to `Cc1cc(C)nc(Nc2ccccc2)n1`, for which the result was inactive.

Consider `CC1(C)CCC(=Cc2ccc(Cl)cc2)C1(O)Cn1cncn1` (stereo not given), for which the compound was classed as inactive.

With `COP(=S)(OC)SCn1nnc2ccccc2c1=O`, the outcome was inactive.

`Cc1nc(N(C)C)nc(OC(=O)N(C)C)c1C`: the outcome was inactive.

On to `CCOP(=S)(OCC)Oc1nc(Cl)n(C(C)C)n1`, for which the outcome was inactive.

Take `CC(C)(C)C(=O)C(Oc1ccc(Cl)cc1)n1cncn1` (stereo not given): the outcome was inactive.

With `Clc1nc(Cl)nc(Nc2ccccc2Cl)n1`, the compound was classed as inactive.

In the case of `O=P(O)(O)CCCl`, the result was inactive.

Take `CS(=O)(=O)c1cc(C(F)(F)F)ccc1C(=O)c1cnoc1C1CC1`: the outcome was inactive.

On to `CCN(CC)C(=O)C(C)Oc1cccc2ccccc12` (stereo not given), for which the call was inactive.

Take `CC(C)Nc1nc(Cl)nc(NC(C)C)n1`: the compound was called inactive.

Take `N#Cc1c[nH]cc1-c1cccc2c1OC(F)(F)O2`: the AC50 was 19.3 µM (active).

With `Cn1c(-c2ccccc2)cc(-c2ccccc2)[n+]1C`, the compound was classed as inactive.

Consider `Cc1c(COC(=O)[C@@H]2[C@H](/C=C(\Cl)C(F)(F)F)C2(C)C)cccc1-c1ccccc1`, for which the compound was called inactive.

Consider `CC1(C)CON(Cc2ccccc2Cl)C1=O`, for which the compound was classed as inactive.

In the case of `CCCCC(C#N)(Cn1cncn1)c1ccc(Cl)cc1` (stereo not given), the compound was called inactive.

Take `CCNP(=S)(OC)O/C(C)=C/C(=O)OC(C)C` (stereo not given): the compound was called inactive.

`COc1ccc(-c2ccccc2)cc1NNC(=O)OC(C)C`: the compound was classed as inactive.

On to `Clc1cccc(C(Cl)(Cl)Cl)n1`, for which the compound was called inactive.

For `CCCCC(O)(Cn1cncn1)c1ccc(Cl)cc1Cl` (stereo not given), the result was inactive.

Take `CCC(C)n1c(=O)[nH]c(C)c(Br)c1=O` (stereo not given): the compound was classed as inactive.

For the compound `CCOC(=O)C(C)OC(=O)c1cc(Oc2ccc(C(F)(F)F)cc2Cl)ccc1[N+](=O)[O-]` (stereo not given), the result was inactive.

For `COP(=O)(OC)O/C(C)=C/C(=O)N(C)C`, the call was inactive.

For `O=C(O)c1c(Cl)ccc2cc(Cl)cnc12`, the call was inactive.

`CC1(C)C(C(=O)OC(C#N)c2cccc(Oc3ccccc3)c2)C1(C)C` (stereo not given): the concentration at half-maximal activity (AC50) was 100 µM (active).

`COCC(C)N(C(=O)CCl)c1c(C)csc1C` (stereo not given): the concentration at half-maximal activity (AC50) is 105 µM (active).

Take `CCOc1nc(C(Cl)(Cl)Cl)ns1`: the call was inactive.

`CCNC(=O)NC(=O)C(C#N)=NOC`: the result was inactive.

For `COc1cc(Cl)c(OC)cc1Cl`, the call was inactive.

Turning to `COC(=O)NC(=S)Nc1ccccc1NC(=S)NC(=O)OC`, the outcome was inactive.

As for `CO/N=C(/C1=NOCCO1)c1ccccc1Oc1ncnc(Oc2ccccc2Cl)c1F`, the AC50 is 7.25 µM (active).

As to `O=C(Nc1ccccc1-c1ccc(Cl)cc1)c1cccnc1Cl`, the compound was classed as inactive.

Consider `CNC(=O)Oc1cccc2ccccc12`, for which the compound was called inactive.

`CCN(CC)c1nc(C)cc(OP(=S)(OC)OC)n1`: the outcome was inactive.
